Inhibition data for 89 molecules are collected here from PubChem BioAssay AID1861 (The Scripps Research Institute Molecular Screening Center, 2009).

The campaign covered roughly 290,000 compounds. About 3,100 (1.1%) were called active. Rule as the data show it: active = inhibition above about 16% (passing the limit was not always enough); inactive = the rest. What follows is part of a selection rich in actives, with near analogues and random picks from the rest.

Broadly, the inhibition is the change of the read-out against control, counted positive when it falls.

The target of the test is Neuropeptides B/W receptor type 1 (Homo sapiens) (UniProt P48145). Kind of test: blockers of human neuropeptide B/W receptor 1 – cell-based, fluorescence, single concentration, primary screen (AID 1861).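 Also: cells stimulated with the agonist NPW; 0% = agonist with vehicle and 100% = vehicle without agonist.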 To be noted: GPR7-expressing cells, fluorescence antagonist assay; at 4.4 µM; active compounds read high.
Chain of Neuropeptides B/W receptor type 1 (Homo sapiens) (P48145 whole entry, looked up): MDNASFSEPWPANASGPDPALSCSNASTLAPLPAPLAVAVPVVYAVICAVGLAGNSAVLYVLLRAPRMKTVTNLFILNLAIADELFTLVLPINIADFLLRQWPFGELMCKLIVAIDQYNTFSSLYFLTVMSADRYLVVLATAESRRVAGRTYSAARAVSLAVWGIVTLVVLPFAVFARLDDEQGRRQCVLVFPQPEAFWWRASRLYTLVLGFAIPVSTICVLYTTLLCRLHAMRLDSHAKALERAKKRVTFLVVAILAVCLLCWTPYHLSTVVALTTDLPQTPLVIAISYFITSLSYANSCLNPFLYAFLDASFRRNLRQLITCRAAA
On to `Cc1c(CCC(=O)N[C@@H](CC(C)C)C(=O)O)c(=O)oc2c(C)c3oc4c(c3cc12)CCCC4`, for which the inhibition is -11.3% (inactive).
For `O=C1c2ccccc2C(Nc2ccc3c(c2)OCCO3)N1Cc1ccco1` (centres undefined), the inhibition was 17.6% (active).
As for `COc1cc(C(=O)NCc2cc3cc(Cl)ccc3n2C)cc(OC)c1OC`, the figure is -5.99% (inactive); as for `Brc1c(CSc2nncc3ccccc23)nc2ccccn12`, -2.42% (inactive).
The same measure for `O=C(Nc1cccc2ccccc12)c1onc2c1CCCC2`: -5.72% (inactive).
With `Cc1ccccc1C(=O)OC1OC(=O)C(Cl)=C1Nc1ccccc1` (centres undefined), the inhibition was 0.02% (inactive).
The same measure for `CC(=O)NNC(=O)c1csc(Cc2c(Cl)sc3ccc(Cl)cc23)n1`: 0.26% (inactive).
The same measure for `CCSc1nsc(NC(=O)Nc2cccc(C(C)=O)c2)n1`: 37.1% (active).
On to `C=CCSc1nsc(NC(=O)Nc2cccc(C(C)=O)c2)n1`, for which the inhibition is 32.5% (active).
As for `O=C(C[n+]1ccccc1)N/N=C/c1ccc(O)cc1`, the figure is -1.15% (inactive).
As for `CCCCN(CC)C(=O)c1ccc2c(c1)OCO2`, the figure is 11.2% (inactive); as for `O=C(CCc1ccccc1)Nc1ccc(NC(=O)C2CCCCC2)nc1`, 14% (inactive); as for `O=C(Cc1ccc(Cl)cc1)NC(=S)Nc1ccccc1O`, 80.2% (active).
Take `CSc1ccccc1NC(=O)CN(C)CC(=O)Nc1ccc(Cl)cc1[N+](=O)[O-]`: the inhibition was 12.5% (inactive).
As for `COc1cccc(CNS(=O)(=O)c2csc(C(N)=O)c2)c1`, the figure is -3.2% (inactive); as for `CN(c1cccc(NC(=O)Nc2ccc(Cl)cc2)c1)S(C)(=O)=O`, 35.6% (active); as for `CNS(=O)(=O)c1cccc(C(=O)NCC2CCCCC2)c1`, 5.35% (inactive).
As for `Cc1ccc(CS(=O)(=O)c2ncc(Cl)c(C(=O)Nc3nnc(C)s3)n2)cc1`, the figure is -20.2% (inactive).
As for `O=C(CN1C(=O)S/C(=C\c2ccccc2F)C1=O)NCCCn1ccnc1`, the figure is -12% (inactive).
On to `COc1ccc(-n2c(C)cc(C(=O)COC(=O)c3cc(OC)c(OC)cc3NC(=O)c3cccs3)c2C)cc1`, for which the inhibition is 27.1% (active).
As for `Cc1cc(Cl)ccc1OCCCC(=O)NCc1ccncc1`, the figure is 2.96% (inactive); as for `CCS(=O)(=O)Nc1ccc(C2=NN(S(=O)(=O)c3ccc(F)cc3)C(c3ccco3)C2)cc1` (centres undefined), 1.02% (inactive).
Turning to `CCc1nn(CC(=O)N2CCN(CC)CC2)c(=O)c2cccn12`, the inhibition is -11.1% (inactive).
As for `COc1cccc(NC(=O)c2ccc(Cn3cc([N+](=O)[O-])cn3)o2)c1`, the figure is -2.16% (inactive); as for `O=C(CCc1ccccc1)Nc1ccc(NC(=O)C2CC2)nc1`, 34% (active).
The same measure for `CC(=O)Nc1ccc(S(=O)(=O)NC2Cc3ccccc3C2)cc1`: 17.6% (inactive); for `N#Cc1ccc(CSc2ncccn2)cc1`: 3.62% (inactive).
The same measure for `CC1CN(C(=O)CCC(=O)NCc2cccnc2)c2ccccc2O1` (centres undefined): 6.78% (inactive).
Regarding `CCn1c2ccc(F)cc2c2nnc(SCCN3CCOCC3)nc21`, the inhibition is 77.2% (active).
The same measure for `OC(COc1ccc(Br)cc1)CN1CCCC1` (centres undefined): -9.13% (inactive); for `CC(C)NC(=O)C(c1ccc(F)cc1)N(C(=O)CCC(=O)Nc1ccccn1)c1ccccc1F` (centres undefined): -14.6% (inactive); for `O=C(Nc1nc2ccc([N+](=O)[O-])cc2s1)c1ccc(S(=O)(=O)N2CCCc3ccccc32)cc1`: -16.1% (inactive).
Regarding `O=C(CCCN1CCc2[nH]c3ccc(F)cc3c2C1)c1ccc(F)cc1`, the inhibition is 33.9% (active).
Regarding `COC(=O)c1cc(N2CCNCC2)nc2ccccc12`, the inhibition is 1.6% (inactive).
`CCN(CC)CCCNC(=O)CCn1nc(-c2ccc(Cl)cc2)ccc1=O`: the inhibition is 11% (inactive).
In the case of `CCN(CC)S(=O)(=O)c1ccc(N2CCN(C)CC2)c(NC(=O)Nc2ccccc2F)c1`, the inhibition is 6.45% (inactive).
As for `COCCNC(=O)C(c1ccc(C)o1)N(Cc1ccccc1)C(=O)Cn1nnc2ccccc21` (centres undefined), the figure is -3% (inactive).
On to `O=C(NCC(=O)N(c1ccccc1)C(C(=O)NCC1CCCO1)c1ccccc1)c1cccs1` (centres undefined), for which the inhibition is -0.97% (inactive).
Consider `c1ccc(-c2cc(-c3nnc4sc(-c5ccccn5)nn34)[nH]n2)cc1`, for which the inhibition is -17.3% (inactive).
The same measure for `CN(C)CCCN(C(=O)c1ccc(S(=O)(=O)N2CCCCCC2)cc1)c1nc2ccc(Br)cc2s1`: 28.6% (active); for `O=C(/C=C/c1cccc([N+](=O)[O-])c1)N1CCN(Cc2ccccc2)CC1`: 33.7% (inactive); for `Clc1ccc(C[n+]2cc(-c3ccccc3)n3c2CCC3)cc1`: -5.39% (inactive).
For the molecule `COc1ccc(C2CC(=O)Nc3cc(C)c(C)cc32)c(OC)c1OC` (centres undefined), the inhibition was -2.76% (inactive).
As for `O=C(COc1ccc(S(=O)(=O)N2CCOCC2)cc1Cl)N1CCOCC1`, the figure is -13.2% (inactive).
For `C=CCn1c(CNS(=O)(=O)c2ccc(Br)cc2)nnc1SC`, the inhibition was -2.9% (inactive).
The same measure for `COCCOC1CCN(C(=O)c2ccc(OC)c(OC3CCN(C(C)C)CC3)c2)CC1`: -13.7% (inactive).
The same measure for `CN1CCN(c2ccccc2NC(=O)COc2ccc(C3CCCCC3)cc2)CC1`: -0.24% (inactive).
The same measure for `COc1ccc(Nc2cc(Cl)ccc2C(=O)O)cn1`: -11.5% (inactive); for `COc1ccc(NC(=O)c2cc(-c3ccc(C)cc3)on2)cc1`: -12.6% (inactive).
As to `CCOC(=O)C1(CCOC)CCN(Cc2cc3ccccc3s2)CC1`, the inhibition is -2.08% (inactive).
For the molecule `CN(C)CCOCCOc1ccc(Cl)c2ccccc12`, the inhibition is 14.1% (inactive).
Consider `COc1ccccc1C(=O)OCC(=O)NCCNC(=O)COC(=O)c1ccccc1OC`, for which the inhibition was 1.57% (inactive).
With `COc1ccc(C(=O)CSc2nnc(COc3ccccc3)n2Cc2ccco2)cc1`, the inhibition was 42.3% (active).
As for `CCc1ccc(C(=O)OCC(=O)Nc2cccc(S(=O)(=O)NC3=NCCCCC3)c2)cc1`, the figure is 11.6% (inactive); as for `Cc1cccc(NC(=O)C(C)SCc2ccccc2)c1` (centres undefined), -8.07% (inactive).
On to `O=C(NCc1ccco1)c1nc(-c2ccccc2)n(-c2ccccc2)n1`, for which the inhibition is 20.5% (active).
In the case of `COC(=O)c1ccc(C(=O)NC2CC(C)(C)Cc3c2cnn3-c2ccc(F)cc2)nc1` (centres undefined), the inhibition is 18.2% (inactive).
The same measure for `CCN(CC)c1ccc([N+](=O)[O-])cc1C(=O)O`: -0.91% (inactive).
Consider `CCOC(=O)c1cnc2ccc(F)cc2c1Nc1ccc2c(c1)OCCO2`, for which the inhibition was -2.1% (inactive).
For the molecule `Cc1ccc(C)c(SCc2nc3sc(C(=O)O)c(C)c3c(=O)[nH]2)c1`, the inhibition was -16.9% (inactive).
Take `O=C(CN1CCN(C(=S)NC2CCCC2)CC1)Nc1ccc(Oc2ccccc2)cc1`: the inhibition is 22.4% (active).
The same measure for `CCc1ccc(S(=O)(=O)Nc2cc3c(cc2N2CCCCC2)n(C)c(=O)c(=O)n3C)cc1`: 4.78% (inactive); for `CCCC(C)c1nnc(NC(=O)C2CC(=O)N(c3ccc(OCC)cc3)C2)s1` (centres undefined): 0.56% (inactive); for `OC(CN1C2=NCCCN2c2ccccc21)c1ccc(Br)cc1` (centres undefined): 13.8% (inactive).
As for `O=C(NCCNc1ccccc1[N+](=O)[O-])c1ccccc1F`, the figure is 2.99% (inactive); as for `COc1ccc(OC)c(NC(=O)CN(C)CCOc2ccc(Br)cc2)c1`, 17.7% (inactive); as for `O=C(NCCCNc1ccc([N+](=O)[O-])cc1Cl)c1ccccc1F`, 5.46% (inactive).
The same measure for `COc1ccc(CC(=O)NC(C)CCc2ccccc2)cc1` (centres undefined): -6.45% (inactive).
As for `Cc1ccc2[nH]c3c(c2c1)CN(C(=O)CN1CCN(c2ccccc2)CC1)CC3`, the inhibition was 3.49% (inactive).
Consider `O=C(NCc1ccco1)/C(=C/c1ccco1)NC(=O)c1ccccc1`, for which the inhibition is -4.86% (inactive).
Turning to `CCOC(=O)C1=C(C)NC(SC)=NC1c1ccccc1` (centres undefined), the inhibition is -17% (inactive).
As for `COc1cccc(N2CCN(c3ccc4nnc(CCC(=O)N5CCN(C)CC5)n4n3)CC2)c1`, the inhibition is -14.2% (inactive).
For the molecule `C=CS(=O)c1sc(Cl)c(N2CCOCC2)c1[N+](=O)[O-]` (centres undefined), the inhibition is 3.73% (inactive).
For `CCOc1ccc(NC(=O)CCNC(=O)c2ccc(Br)cc2)cc1`, the inhibition was -13.4% (inactive).
The same measure for `Cc1c(CCO)c(=O)n(-c2ccccc2)n1S(=O)(=O)c1ccc(F)cc1`: 33% (active); for `CC(=O)N1CCCc2cc(S(=O)(=O)N3CCCC(C(=O)NCc4ccc(Cl)cc4)C3)ccc21` (centres undefined): 0.31% (inactive); for `c1ccc2c(c1)CSc1sccc1C2=C1CCNCC1`: 24.5% (active).
As for `CC(=O)Nc1ccc(NC(=O)CSc2nnnn2-c2ccccc2F)cc1`, the figure is -7.45% (inactive); as for `Cc1cccc(OCC(=O)NC(=S)Nc2ccccc2N2CCOCC2)c1`, -14.9% (inactive); as for `CC(=O)Oc1ccc2c(=O)oc(-c3ccc([N+](=O)[O-])cc3)nc2c1`, -20.8% (inactive).
In the case of `Cc1cc(C)cc(NC(=O)C2CCCN(S(=O)(=O)c3ccc4[nH]c(=O)ccc4c3)C2)c1` (centres undefined), the inhibition is -6.12% (inactive).
Take `COc1ccc(C2=NN(C(=O)c3ccccc3C(=O)O)C(c3ccccc3O)C2)cc1` (centres undefined): the inhibition was 1.53% (inactive).
As for `CC1CC(=O)N(CC(=O)Nc2cccc(Cl)c2)c2ccccc2S1(=O)=O` (centres undefined), the inhibition is 0.41% (inactive).
As for `Cc1cccc2c1N(CC(=O)OC(C)C)C(=O)C2=O`, the figure is -5.53% (inactive); as for `COc1ccccc1-n1c(SCC(=O)Nc2cccc(C(=O)O)c2)nnc1-c1ccccc1O`, -17.1% (inactive); as for `Cc1ccc(Cl)c(NC(=O)CN2CCN(C=O)CC2)c1`, 2.68% (inactive).
Regarding `COc1cc(C2NC(=O)NC(c3ccccc3)=C2C(C)=O)c(Br)cc1OCC(N)=O` (centres undefined), the inhibition was -18.1% (inactive).
The same measure for `N=c1n(CCc2ccccc2)c2ccccc2n1Cc1ccccc1F`: 21.8% (active); for `COc1ccc(C(C(=O)NC2CCCCC2)N(C(=O)Cc2c[nH]c3ccccc23)c2ccccc2)cc1OC` (centres undefined): -5.99% (inactive).
